# An excerpt weighted towards active compounds, which were near 18% of everything screened.
# TDP1 cell CPT = DT40-hTDP1 cell growth loss with CPT; chicken DT40 Tdp1-/-;hTDP1 cells + 20 nM CPT, ATP luminescence, 48 h; Potency, µM (titrated, usually from 46.2 µM), for inactives: at the top dose activity change, negative = growth inhibition, usual class: inhibitors; actives 12% (n = 420,000); AID 686979; also: potency is read from the fitted curve at half-maximal effect; % is scaled to controls: 0 for no effect and ±100 for the full control effect; nearly all actives have a fitted effect of over 55% in size
#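 Chicken DT40 Tdp1-/- cells stably complemented with human TDP1 were seeded at 400 cells/well in medium containing 20 nM camptothecin, exposed to pin-transferred compounds, and grown at 37 °C for at least 48 hr. Viability was read as ATP luminescence.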
# HepG2 tox = HepG2 cytotoxicity, counter-screen for TGF-b inhibitors; Potency, µM (top dose mostly 46.1 µM), for the others: at the top dose activity change, negative = cytotoxicity, most hits filed as cytotoxic; HepG2 CAGA-GFP viability, ATP luminescence, 18 h; AID 588856; actives 0.76% (n = 410,000); also: potency is read from the fitted curve at half-maximal effect
#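 CellTiter-Glo luminescence gave cytotoxicity after 18 hours at 37 degrees C. The cells were HepG2 CAGA-GFP in 1% FBS DMEM, stimulated with 500 pg/mL TGF-beta after compound addition. %Activity was normalised to no-cell wells (complete cell-killing) and DMSO (no toxicity), and curves were fitted and classified.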
# TDP1 block = inhibitors of human tyrosyl-DNA phosphodiesterase TDP1; Q9NUW8; recombinant TDP1, AlphaScreen DNA substrate cleavage; Potency, µM (top dose mostly 130 µM), inactives show top-dose activity change, negative = inhibition, actives largely listed as inhibitors; actives 0.28% (n = 350,000); AID 485290; also: potency is read from the fitted curve at half-maximal effect; % is scaled to controls: 0 for no effect and ±100 for the full control effect; nearly all actives have a fitted effect of over 40% in size
# Target sequence (Q9NUW8 whole entry, looked up): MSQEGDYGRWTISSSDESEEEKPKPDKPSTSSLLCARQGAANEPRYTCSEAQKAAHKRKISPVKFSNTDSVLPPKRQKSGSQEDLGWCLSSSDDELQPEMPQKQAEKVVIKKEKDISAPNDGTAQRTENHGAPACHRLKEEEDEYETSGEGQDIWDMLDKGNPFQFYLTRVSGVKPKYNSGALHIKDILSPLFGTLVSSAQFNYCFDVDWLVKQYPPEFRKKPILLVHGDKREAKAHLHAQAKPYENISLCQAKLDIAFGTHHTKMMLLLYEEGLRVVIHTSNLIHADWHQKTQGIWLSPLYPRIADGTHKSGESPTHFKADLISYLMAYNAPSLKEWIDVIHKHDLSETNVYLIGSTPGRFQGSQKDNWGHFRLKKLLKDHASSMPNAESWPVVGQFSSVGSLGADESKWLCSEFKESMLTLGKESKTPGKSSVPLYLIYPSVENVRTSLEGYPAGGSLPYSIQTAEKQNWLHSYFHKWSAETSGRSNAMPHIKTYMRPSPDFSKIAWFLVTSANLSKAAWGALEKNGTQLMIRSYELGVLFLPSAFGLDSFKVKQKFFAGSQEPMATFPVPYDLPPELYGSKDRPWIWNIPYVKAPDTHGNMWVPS
#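 Recombinant human Tdp1 (E. coli-expressed, 1 nM final) preincubated with compounds 15 min at room temperature, then 5'-biotin/3'-phosphotyrosine-FITC DNA substrate (15 nM final) added for 5 min. AlphaScreen beads (10 ug/ml final) added 10 min; cleavage lowers signal.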
# IL-1B inflam inh = blocks inflammasome-driven IL-1 beta release | THP-1 LPS/ATP IL-1B secretion, AlphaLISA, 16 h; active compounds read low | activity change, % at 57.5 µM | AID 743279 | actives 4.7% (n = 360,000); in the data active = activity change below about -50%; inconclusive = mostly about -30% to -49%; also: % is scaled to controls: 0 for no effect and ±100 for the full control effect
#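 THP-1 cells pretreated 1 hr with compounds (up to 57.5 uM final), then stimulated with LPS (250 ng/mL final) plus ATP (1.25 mM final); secreted IL-1B measured by AlphaLISA after 16 hr, decreased signal indicating inhibition.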
# TDP1 cell noCPT = qHTS for Inhibitors of human tyrosyl-DNA phosphodiesterase 1 (TDP1): qHTS in cells in absence of CPT; DT40 Tdp1-/- hTDP1 cells, no CPT, ATP luminescence, 48 h; Potency, µM (series often up to 46.2 µM), inactives show at the top dose activity change, negative = growth inhibition, hits mostly inhibitors; actives 15% (n = 420,000); AID 686978, 2013; also: potency is read from the fitted curve at half-maximal effect; % is scaled to controls: 0 for no effect and ±100 for the full control effect; nearly all actives have a fitted effect of over 55% in size
#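 Luminescent ATP content (CellTiter-Glo) served as the growth readout. Knockout chicken DT40 cells expressing human TDP1 were exposed to compounds without camptothecin for a minimum 48 hr at 37 °C.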
# TGFb SMAD3 inh = blocks TGF-b signaling; AID 588855; Potency, µM (highest dose often 46.1 µM), inactives show at the top dose activity, negative = inhibition, most hits filed as inhibitors; HepG2 CAGA-GFP TGF-b/SMAD3 reporter, GFP fluorescence, 18 h; TGF-beta stimulated, 500 pg/mL final; actives 1.2% (n = 410,000); also: potency is read from the fitted curve at half-maximal effect; % is scaled to controls: 0 for no effect and ±100 for the full control effect; nearly all actives have a fitted effect of over 65% in size
#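 HEPG2 CAGA-GFP cells (1000/well, DMEM with 1% FBS) were pre-incubated 2 h at 37 degrees C, given compound by pin tool, then stimulated with TGF-beta at 500 pg/mL final for 18 h before per-cell GFP fluorescence imaging.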
# * hit, by the source's call; ? = inconclusive; . = no result shown; [ ] = dose if it differs, or a comment. Unless noted, calls follow the shape of the dose curve; as a rule, active = well fitted curve in the direction sought with a large enough effect; inconclusive = small, poorly fitted or top-dose-only effect, or another doubt; inactive = no such curve, though single readings can be large; an effect the other way counts as inactive or inconclusive.
SMILES,TDP1 cell CPT,HepG2 tox,TDP1 block,IL-1B inflam inh,TDP1 cell noCPT,TGFb SMAD3 inh
CCCc1nnc(NC(=O)CCC(=O)NC2CCCC2)s1,-8%,-16%,1%,6,-6%,0%
CC(C)(C)c1csc(N/N=C/c2cccnc2)n1,21%,-9%,10%,-99*,1%,-15%
Cc1nn(C)cc1C(C(=O)NC1CCCCC1)N(C(=O)Cc1cccs1)c1ccc(Cl)cc1 (stereo unspecified),2.9µM*,-9%,3%,1,6.5µM*,-14%
COc1ccccc1C(=O)NCC(=O)NCCC(c1ccccc1)c1ccccc1,15µM*,5%,0%,5,16µM*,-15%
CCCS(=O)(=O)N1CCCC(C(=O)Oc2ccc(C)c(C)c2)C1 (stereo unspecified),2%,1%,.,-9,-2%,-2%
Cc1cc(N2CCN(S(=O)(=O)c3ccccc3)CC2)c2ccccc2n1,16µM*,-35%,4%,-15,18µM*,?
CN(C)Cc1cc(C(C)(C)c2cc(CN(C)C)c(O)c(CN(C)C)c2)cc(CN(C)C)c1O,-10%,-26%,8%,-62*,-15%,17%
COc1cc(Cl)c(C)cc1NC(=O)c1ccccc1NC(=O)CN1CCOCC1,2.6µM*,-20%,.,22,4.6µM*,9%
N#CCCn1c(=O)c(-c2ccccc2)nc2cnc(N3CCOCC3)nc21,-9%,.,.,.,-12%,.
COc1ccc(C(=O)N2CCN(c3nc4cc(C)ccc4cc3C#N)CC2)c(OC)c1,16µM*,-2%,7%,-59*,16µM*,-10%
CCOC(=O)[C@]12CCCC=C1N(CCc1ccc(OC)c(OC)c1)C(=O)[C@H](CC(=O)N1CCCCC1)C2,15µM*,.,.,-25,12µM*,.
CCOC(=O)CCCCCC(=O)Nc1ccc2c(c1)C(=O)N([C@@H](C)CO)C[C@@H](C)[C@H](CN(C)C(=O)c1ccncc1)OCCCC[C@H](C)O2,-15%,-15%,.,-1,-1%,11%
O=C1CCCC2=C1C(c1ccncc1)c1c(nc(SCc3ccccc3)[nH]c1=O)N2 (stereo unspecified),-4%,4%,4%,-52*,-16%,12%
Cc1ccc(-n2nnnc2SCC(=O)Nc2ccccc2N2CCCCC2)cc1C,?,-6%,2%,-8,18µM*,-19%
Cc1ccc(C)c(N(C(=O)CNC(=O)c2ccco2)C(C(=O)NCC2CCCO2)c2ccccc2)c1 (stereo unspecified),?,-19%,.,-11,-20%,-22%
CCOC(=O)c1nnn2c1nc(Nc1cccc(C(F)(F)F)c1)c1ccccc12,10µM*,6%,.,.,5.8µM*,5%
COCCCN(Cc1ccco1)C(=O)c1cc2c(s1)-c1ccc(Cl)cc1S(=O)(=O)C2,-16%,-1%,8%,18,-20%,-2%
Cc1cc(C)c(NC(=O)c2ccc(CNS(=O)(=O)c3cc(C(F)(F)F)ccc3Cl)cc2)c(C)c1,21µM*,-17%,8%,0,16µM*,0%
O=[N+]([O-])c1ccc(O)c(/C=N/n2c(-c3ccccc3)n[nH]c2=S)c1,2%,-18%,.,2,-6%,-7%
CS(=O)CC(O)(c1ccc(F)cc1)C1CC1 (stereo unspecified),-7%,-6%,.,12,-21%,-12%
Cc1ccc(NC(=O)/C(C#N)=C\c2ccc(-c3ccc(Cl)cc3)o2)c(C)c1,12µM*,-4%,2%[12.3 µM],.,-97%,-1%
N#Cc1ncc(Cc2ccccc2)nc1C#N,?,-1%,.,-23,?,?
C=C1C(=O)OC2C[C@@]3(C)CCCC(C)C3=CC12 (stereo partly specified),?,.,-6%[56.1 µM],.,10µM*,.
O=C(N/N=C/c1ccc(Sc2nc3ccccc3[nH]2)o1)c1ccncc1,?,-6%,8%,-5,?,?
CCOc1ccc(NC(=O)CN(C)C(=O)CCCOc2ccc(Br)cc2)cc1OCC,18µM*,-2%,6%[0.505 µM],-7,?,-2%
SMILES,TDP1 cell CPT,HepG2 tox,TDP1 block,IL-1B inflam inh,TDP1 cell noCPT,TGFb SMAD3 inh
NC(=O)c1ccc(N=Nc2c(O)c3ccccc3[nH]c2=O)cc1,.,.,3%,.,.,.
CCOC(=O)c1cccc(NC(=O)N2CC(CC)Oc3ccccc32)c1 (stereo unspecified),?,4%,-3%,.,16µM*,?
CCOC(=O)Cc1csc(NC(=O)c2ccc3ccccc3n2)n1,?,-16%,12%,19,18µM*,-14%
CCOc1ccc(NC(=O)COC(=O)C2CC2C)cc1 (stereo unspecified),?,13%,0%,9,18µM*,19%
COCCN1CCN(c2c(C)c(C)nc3cc(-c4cccc(OC)c4)nn23)CC1,?,8%,.,-3,?,1%
COC(=O)C1=C(C)N(Cc2ccccc2)C(=S)N[C@H]1c1cccc(C(F)(F)F)c1,?,-2%,1%,?,?,?
COc1cc(NC(=O)Cc2ccc(OC)c(S(=O)(=O)N3CCOCC3)c2)c(OC)cc1Cl,?,-23%,4%,19,?,?
c1ccc(CCc2nc3ccccc3[nH]2)cc1,-23%,-4%,6%,-22,?,-9%
CCOc1ccc(Cn2nnc3c(=O)[nH]c(C4CCN(C(=O)c5ccccc5)CC4)nc32)cc1,?,-24%,2%,.,?,?
COc1ccc(-c2nc3cnc(N4CCN(C)CC4)nc3n(CCC#N)c2=O)cc1,-24%,.,.,.,23µM*,.
COc1ccc(C(=O)Nc2nnc(-c3ccccc3)s2)cc1,?,0%,-5%,2,?,-15%
CCCCN(CCCC)CC(O)CN(c1cc([N+](=O)[O-])ccc1OC)S(=O)(=O)c1ccccc1 (stereo unspecified),?,7%,4%,.,15µM*,-23%
